In PubChem BioAssay (Tox21):
Several values for one entry are separate records, joined by “and”; a condition that tells them apart may be missing. Equal entries are not always repeated. Results filed as inconclusive are left out. The source holds several records for some structures; these can differ, active in one and inactive in another. Activity calls are given as the source filed them. Unless noted, the call rests on the fitted dose curve; in most records, active means well fitted curve in the direction sought with a large enough effect in the repeat runs; inconclusive means weak or mixed curves; inactive means no such curve, though single readings can be large; an effect the other way counts as inactive or inconclusive.

Assays:
[1] = qHTS assay to test for compound auto fluorescence at 535 nm (green) in HEK293 cells (AID 720680)
[2] = qHTS assay to test for compound auto fluorescence at 460 nm (blue) in HEK293 cell free culture (AID 720681)
Method in brief: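 Blue fluorescence (Ex 405/Em 460 nm, triamterene-equivalent) was read immediately after pin transfer of compound or DMSO into medium (DMEM, 10% FBS) without cells.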

[3] = qHTS assay to test for compound auto fluorescence at 535 nm (green) in HEK293 cell free culture (AID 720682)
Method in brief: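 Using fluorescein as calibrant, autofluorescence was quantified at 485/535 nm in cell-free DMEM containing 10% FBS after pintool addition of compound or vehicle.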

[4] = qHTS assay to test for compound auto fluorescence at 590 nm (red) in HepG2 cell free culture (AID 720684)
Method in brief: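 No cells present: MEM + 10% FBS only. Compound pinned in, red label read (540/590 nm). Activity = fluorescence equivalent to Rose Bengal sodium.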

[5] = qHTS assay to test for compound auto fluorescence at 460 nm (blue) in HepG2 cell free culture (AID 720685)
Method in brief: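 Cell-free plates of MEM plus 10% FBS received 23 nL compound or DMSO vehicle; blue-channel (405/460 nm) intensity scored against triamterene as reference fluorophore.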

[6] = qHTS assay to test for compound auto fluorescence at 535 nm (green) in HepG2 cell free culture (AID 720686)
[7] = qHTS assay to test for compound auto fluorescence at 460 nm (blue) in HepG2 cells (AID 720687)
Method in brief: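 Blue-channel autofluorescence (Ex/Em 405/460 nm, triamterene-equivalent) was measured after 1 hr compound exposure at 37 C, 5% CO2. Cells were HepG2, plated overnight at 37 C in MEM plus 10% FBS.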

[8] = qHTS assay to identify small molecule antagonists of the glucocorticoid receptor (GR) signaling pathway - cell viability counter screen (AID 720693); further: nearly all actives have a fitted effect of over 55% in size
[9] = qHTS assay for identifying genotoxic compounds that show differential cytotoxicity against isogenic chicken DT40 cell lines with known DNA damage response pathways - wild type cell line (AID 743012); further: nearly all actives have a fitted effect of over 60% in size; further: potency means the concentration at half of the fitted maximal effect
Method in brief: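 Endpoint: CellTiter-Glo luminescence, 30 min RT. Cells: wild type DT40, 300/well. Exposure: compounds in DMSO, 40 h, 37 C/5% CO2, after ~0.5 h pre-incubation.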

[10] = qHTS assay for identifying genotoxic compounds that show differential cytotoxicity against isogenic chicken DT40 cell lines with known DNA damage response pathways - Rev3 mutant cell line (AID 743014); further: nearly all actives have a fitted effect of over 55% in size; further: potency means the concentration at half of the fitted maximal effect
[11] = qHTS assay for identifying genotoxic compounds that show differential cytotoxicity against isogenic chicken DT40 cell lines with known DNA damage response pathways - Rad54/Ku70 mutant cell line (AID 743015); further: nearly all actives have a fitted effect of over 60% in size; further: potency means the concentration at half of the fitted maximal effect
[12] = qHTS assay to identify small molecule antagonists of the androgen receptor (AR) signaling pathway - cell viability counter screen (AID 743033; further: nearly all actives have a fitted effect of over 45% in size; further: potency means the concentration at half of the fitted maximal effect)
[13] = qHTS assay to identify small molecule antagonists of the androgen receptor (AR) signaling pathway using the MDA cell line - cell viability counter screen (AID 743041; further: nearly all actives have a fitted effect of over 45% in size)
Method in brief: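 Using the breast carcinoma line MDA-kb2 AR-luc, test chemicals were co-incubated with R1881 for 16 h; CellTiter-Fluor reagent, added at 15.5 h, provided a fluorescence measure of live cells.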

[14] = biological target: Glucocorticoid receptor (Homo sapiens) (UniProt P04150); assay: qHTS assay to identify small molecule agonists of the glucocorticoid receptor (GR) signaling pathway (AID 720691; active means well fitted activation curve with a large enough effect in the signal ratio in the repeat runs, not every such curve was filed as active; the % refers to the signal ratio); details: GR-bla HeLa, beta-lactamase reporter ratio, 18 h; activation: at 62.4 µM (top of the series) unless noted
Method in brief: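 Measures GR pathway activation through a GRE-beta-lactamase reporter stably integrated in HeLa cells, with 18 h compound treatment at 37 C and fluorescence detection using a FRET substrate.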

[15] = biological target: Glucocorticoid receptor (Homo sapiens) (UniProt P04150); assay: qHTS assay to identify small molecule antagonists of the glucocorticoid receptor (GR) signaling pathway (AID 720692; active means well fitted inhibition curve with a large enough effect in the signal ratio in the repeat runs, not every such curve was filed as active; the % refers to the signal ratio)
Method in brief: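 Tox21 10K library screened in concentration-response for blockade of dexamethasone (5 nM final)-induced GRE-bla reporter activity in HeLa cells; 18 h treatment, fluorescence read.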

[16] = biological target: Androgen receptor (Homo sapiens) (UniProt P10275); assay: qHTS assay to identify small molecule antagonists of the androgen receptor (AR) signaling pathway (AID 743035; active means well fitted inhibition curve with a large enough effect in the signal ratio in the repeat runs, not every such curve was filed as active; the % refers to the signal ratio)
Method in brief: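 R1881 agonist challenge of a HEK293 UAS-beta-lactamase AR reporter line in the presence of compound (16 h, 37C); signal taken as FRET fluorescence after 2 h with LiveBLAzer B/G substrate at room temperature.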

[17] = biological target: Androgen receptor (Homo sapiens) (UniProt P10275); assay: qHTS assay to identify small molecule agonists of the androgen receptor (AR) signaling pathway (AID 743036; active means well fitted activation curve with a large enough effect in the signal ratio in the repeat runs, with a control signal flat, not every such curve was filed as active; the % refers to the signal ratio)
Method in brief: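 In this Tox21 qHTS, 2,000 HEK293 AR-bla cells per well were incubated with compounds for 16 h at 37C and 5% CO2. Fluorescence intensity was recorded 2 h after adding LiveBLAzer B/G FRET substrate at room temperature.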

[18] = biological target: Androgen receptor (Homo sapiens) (UniProt P10275); assay: qHTS assay to identify small molecule agonists of the androgen receptor (AR) signaling pathway using the MDA cell line (AID 743040; further: nearly all actives have a fitted effect of over 20% in size)
Method in brief: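 Stable MMTV-luciferase reporter in MDA-kb2 cells; note the promoter carries GR as well as AR response elements. 16 h compound treatment, 37C, 0% CO2; ONE-Glo luminescence endpoint.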

[19] = biological target: Androgen receptor (Homo sapiens) (UniProt P10275); assay: qHTS assay to identify small molecule antagonists of the androgen receptor (AR) signaling pathway using the MDA cell line (AID 743042; further: nearly all actives have a fitted effect of over 55% in size)
Method in brief: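 Antagonist mode: compounds plus R1881 agonist added to MDA-kb2 AR-luc cells, incubated 16 h at 37C. Luciferase reporter luminescence quantified, with multiplexed CellTiter-Fluor readout for cell viability.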

[20] = qHTS assay to test for compound auto fluorescence at 590 nm (red) in HEK293 cell free culture (AID 720683)
Method in brief: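 Red-channel autofluorescence of compounds in culture medium (DMEM, 10% FBS), no cells, measured at 540/590 nm. Rose Bengal sodium is the reference fluorophore for equivalence.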

Measured: Potency

Chain of Glucocorticoid receptor (Homo sapiens) (P04150 whole entry, looked up): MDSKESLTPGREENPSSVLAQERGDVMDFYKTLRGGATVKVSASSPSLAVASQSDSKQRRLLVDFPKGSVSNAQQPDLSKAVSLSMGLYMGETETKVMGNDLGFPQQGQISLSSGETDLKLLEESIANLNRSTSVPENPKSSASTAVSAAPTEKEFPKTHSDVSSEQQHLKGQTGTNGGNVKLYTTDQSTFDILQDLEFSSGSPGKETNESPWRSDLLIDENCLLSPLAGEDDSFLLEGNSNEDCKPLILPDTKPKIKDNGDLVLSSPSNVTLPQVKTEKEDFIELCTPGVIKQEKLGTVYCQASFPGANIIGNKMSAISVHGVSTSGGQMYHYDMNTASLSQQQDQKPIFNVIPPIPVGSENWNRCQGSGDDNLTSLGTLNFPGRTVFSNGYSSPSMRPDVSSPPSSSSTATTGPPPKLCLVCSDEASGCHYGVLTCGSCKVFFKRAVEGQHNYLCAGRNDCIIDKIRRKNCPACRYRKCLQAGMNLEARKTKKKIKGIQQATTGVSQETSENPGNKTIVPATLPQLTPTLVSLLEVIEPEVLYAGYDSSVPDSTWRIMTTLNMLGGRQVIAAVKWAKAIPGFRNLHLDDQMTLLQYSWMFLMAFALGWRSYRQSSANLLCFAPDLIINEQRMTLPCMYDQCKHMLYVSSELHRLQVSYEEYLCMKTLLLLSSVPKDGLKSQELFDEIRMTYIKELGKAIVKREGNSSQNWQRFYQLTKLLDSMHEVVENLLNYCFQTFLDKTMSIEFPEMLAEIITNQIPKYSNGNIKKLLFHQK
Chain of Androgen receptor (Homo sapiens) (P10275 whole entry, looked up): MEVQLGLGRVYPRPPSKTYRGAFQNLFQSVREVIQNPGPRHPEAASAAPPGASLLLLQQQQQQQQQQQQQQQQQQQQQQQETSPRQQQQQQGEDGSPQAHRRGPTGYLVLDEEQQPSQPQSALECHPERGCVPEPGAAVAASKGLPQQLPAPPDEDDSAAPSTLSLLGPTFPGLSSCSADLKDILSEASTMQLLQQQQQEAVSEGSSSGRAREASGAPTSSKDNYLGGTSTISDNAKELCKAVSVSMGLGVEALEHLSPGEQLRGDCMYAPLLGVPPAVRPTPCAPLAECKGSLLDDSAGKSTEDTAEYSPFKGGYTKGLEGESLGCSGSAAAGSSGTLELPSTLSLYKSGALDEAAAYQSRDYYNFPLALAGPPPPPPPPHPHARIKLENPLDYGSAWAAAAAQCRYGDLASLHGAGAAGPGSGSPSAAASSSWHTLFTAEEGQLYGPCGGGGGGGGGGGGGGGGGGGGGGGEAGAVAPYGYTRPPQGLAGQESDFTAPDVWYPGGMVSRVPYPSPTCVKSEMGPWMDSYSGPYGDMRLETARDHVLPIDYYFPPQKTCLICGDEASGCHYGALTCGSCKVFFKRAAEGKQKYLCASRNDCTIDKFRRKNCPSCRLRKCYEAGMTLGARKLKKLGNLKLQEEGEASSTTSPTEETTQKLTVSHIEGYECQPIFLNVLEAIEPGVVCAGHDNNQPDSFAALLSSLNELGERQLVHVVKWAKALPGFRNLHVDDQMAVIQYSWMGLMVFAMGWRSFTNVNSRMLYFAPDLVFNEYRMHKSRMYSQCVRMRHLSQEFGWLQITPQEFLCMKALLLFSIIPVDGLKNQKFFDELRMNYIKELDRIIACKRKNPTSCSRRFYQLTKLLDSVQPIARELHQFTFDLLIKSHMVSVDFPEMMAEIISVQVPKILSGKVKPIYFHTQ

ClC1=C(Cl)C(Cl)(Cl)C(Cl)=C1Cl
inactive and 864 nM (active): [10]
inactive and 770 nM (active): [9] | [11]
not listed: [14] | [15] | [16] | [17] | [18] | [19] | [20]
inactive: all other assays above

O=C1N=C(O)CN1/N=C/c1ccc(-c2ccc([N+](=O)[O-])cc2)o1
inactive: [1] | [2] | [3] | [4] | [5] | [6] | [7] | [8] | [12]
active: [9] 61.1 µM | [11] 26.6 µM and 27.3 µM
inactive and 68.6 µM (active): [10]

Cc1ccc(C(=O)O)o1
not listed: [8] | [15] | [16] | [17] | [18] | [19] | [20]
inactive: all other assays above

CCOC(=O)[C@H](CCc1ccccc1)N[C@@H](C)C(=O)N1Cc2ccccc2C[C@H]1C(=O)O
inactive and 61.6 µM (active): [10]
not listed: [15] | [16] | [17] | [18] | [19] | [20]
inactive: all other assays above

NC(=O)NNc1ccccc1
inactive: [1] | [2] | [3] | [4] | [5] | [6] | [7] | [15] | [12]

NCc1cccc(CN)c1
not listed: [14] | [15] | [16] | [17] | [18] | [19] | [20]
inactive: all other assays above

C[C@@H](O)[C@H]1C(=O)N2C(C(=O)O)=C(S[C@@H]3CN[C@H](C(=O)N(C)C)C3)[C@H](C)[C@H]12
not listed: [10] | [14] | [15] | [16] | [17] | [18] | [19] | [20]
inactive: all other assays above

CS(=O)(=O)Nc1ccc([N+](=O)[O-])cc1Oc1ccccc1
inactive: [1] | [2] | [3] | [4] | [5] | [6] | [7] | [9] | [10] | [11] | [12]

O=S(=O)(Oc1ccc(Cl)cc1Cl)c1ccccc1
not listed: [10] | [14] | [15] | [16] | [17] | [18] | [19] | [20]
inactive: all other assays above

CC1Cc2ccccc2N1NC(=O)c1ccc(Cl)c(S(N)(=O)=O)c1 (configuration not stated)
not listed: [14] | [15] | [16] | [17] | [18] | [19] | [20]
inactive: all other assays above

CCCCCCCCCC(=O)O
61.2 µM (active) and inactive: [11]
inactive and 55 µM (active): [12]
not listed: [8] | [10] | [15] | [20]
inactive: all other assays above

CC(=O)[C@@]1(O)CC[C@H]2[C@@H]3CCC4=CC(=O)CC[C@]4(C)[C@H]3CC[C@@]21C
inactive and 17.2 µM (active): [10]
active: [11] 24.3 µM
not listed: [9] | [15] | [16] | [17] | [18] | [19] | [20]
inactive: all other assays above

C=C(C)C(=O)OCCCCCC
not listed: [8] | [13] | [15] | [16] | [17] | [18] | [19] | [20]
inactive: all other assays above

CN(C)c1ccc(C(=N)c2ccc(N(C)C)cc2)cc1
inactive: [1] | [3] | [20] | [4] | [5] | [6] | [8]
active: [9] 5.38 µM and 11.7 µM | [10] 2.4 µM and 8.31 µM | [11] 3.81 µM and 11.7 µM | [12] 34.2 µM and 37.4 µM

Oc1ccc(OCc2ccccc2)cc1
active: [9] 2.54 µM and 8.45 µM | [10] 2.85 µM and 5.33 µM | [11] 4.52 µM and 11.9 µM
not listed: [8] | [14] | [15] | [16] | [20]
inactive: all other assays above

CC1=CC[C@H]2C[C@@H]1C2(C)C
not listed: [8] | [14] | [15] | [16] | [17] | [18] | [19] | [20]
inactive: all other assays above

Nc1cc(-c2ccncc2)c[nH]c1=O
not listed: [8] | [15] | [20]
inactive: all other assays above

CCCCCCCCC
not listed: [13] | [14] | [15] | [16] | [17] | [18] | [19] | [20]
inactive: all other assays above

c1ccc2[nH]cnc2c1
not listed: [13] | [14] | [15] | [16] | [17] | [18] | [19] | [20]
inactive: all other assays above

CC(C)(C)C1CCC(O)CC1 (configuration not stated)
not listed: [14] | [15] | [16] | [17] | [18] | [19] | [20]
inactive: all other assays above

CC(=O)Nc1ccc(C(=O)O)cc1
not listed: [8] | [13] | [16] | [17] | [18] | [19] | [20]
inactive: all other assays above

CCCCCCCCCCCCOCC1CO1 (configuration not stated)
not listed: [8] | [13] | [14] | [16] | [17] | [18] | [19] | [20]
inactive: all other assays above

C=C1CC[C@H](O)CC1=C/C=C1\CCC[C@]2(C)[C@@H]([C@H](C)/C=C/[C@H](C)C(C)C)CC[C@@H]12
inactive and 43.3 µM (active): [12]
active: [9] 10.6 µM and 13.6 µM and 30.6 µM | [10] 12.1 µM and 24.3 µM | [11] 13.3 µM and 13.6 µM and 27.3 µM
inactive: [1] | [2] | [3] | [4] | [5] | [6] | [7]

CNC[C@H](O)[C@@H](O)[C@H](O)[C@H](O)CO
not listed: [8] | [14] | [15] | [16] | [17] | [18] | [19] | [20]
inactive: all other assays above

CCCCC(CC)COC(C)=O (configuration not stated)
not listed: [15] | [16] | [17] | [18] | [19] | [20]
inactive: all other assays above
